From publication PMC4552634, “A New Set of Chemical Starting Points with Plasmodium falciparum Transmission-Blocking Potential for Antimalarial Drug Discovery” (PLoS ONE, 2015)
Screen size: about 13,000 compounds; about 3,200 (25%) showed an effect of 50% or more. Some of the results follow.

These molecules were tested on P. falciparum stage V gametocytes. Settings: 48 h, 5 µM; inhibitor.
Parameters: BacTiter-Glo ATP luminescence viability of purified stage V gametocytes in 384-well plates, per cent inhibition versus DMSO

Compound	% Inhibition [%]
CCCOc1cc(Cc2cnc(N)nc2N)cc(OC)c1OC [TCMDC-137661]	3.215
CC1N=C(N)N=C(N)N1OCc1cccc2ccccc12 (stereo not drawn) [TCMDC-131595]	37.89
NCCNc1ccc([N+](=O)[O-])cc1C(=O)Nc1cccc(Cl)c1 [TCMDC-123690]	33.32
NCC1CCCN1Cc1ccc(-c2ccc(-c3nc4cc(C(F)(F)F)ccc4[nH]3)s2)cc1.O=C(O)C(F)(F)F (stereo not shown) [TCMDC-133000]	16.97
COc1ccc(Nc2nc(NN=Cc3cc(Cl)ccc3O)nc(Nc3ccccc3)n2)cc1 [TCMDC-124115]	59.23
O=C(Nc1cccc(C(F)(F)F)c1)c1ccc(S(=O)(=O)NCC2CCCN2CC2CCCCC2)cc1 (stereo not drawn) [TCMDC-133689]	-36.87
CC(C)C(C(=O)n1ncc2c3c(N)nc(N)nc3ccc21)C(C)C [TCMDC-137333]	-35.38
COc1cccc2c(N/N=C/c3ccccc3[N+](=O)[O-])cc(C)nc12 [TCMDC-142043]	74.75
Oc1ccccc1CCNC1CCc2ccccc2C1 (stereo not shown) [TCMDC-137890]	12.83
NCc1cccc(-c2ccc3ccnc(N)c3c2)c1 [TCMDC-136889]	55.02
CO/C(=C\C=C\c1cc2cc(Cl)c(Cl)cc2[nH]1)C(=O)Nc1ccc(NCCN(C)C)nc1 [TCMDC-139073]	-22.07
COc1ccc(Nc2nccc(N3CCC(NC(=O)c4cccc(NC(C)=O)c4)C3)n2)cc1 (stereo not shown) [TCMDC-133611]	-20.16
CC(=O)c1ccc(-c2ccc(C(=O)NCCCCN3CCC(c4ccc5c(c4O)CCCC5)CC3)cc2)cc1 [TCMDC-138653]	60.63
O=C(NC1CC1)c1ccc(N2CCC(Cc3ccccc3)CC2)nc1 [TCMDC-134591]	24.62
NC(N)=Nc1nc(CCCCCCCCc2csc(N=C(N)N)n2)cs1 [TCMDC-137552]	85.12
Cc1nnsc1C(=O)Nc1ccc(-c2ccc(-c3nc4cccc(C)c4[nH]3)s2)cc1 [TCMDC-137090]	0.4196
c1ccc2[nH]c(-c3ccc(-c4ccc(CNCCc5ccncc5)cc4)s3)nc2c1 [TCMDC-132843]	-16.65
Cc1ccc(NC(=O)c2cccc(N3CCN(c4ccncc4)CC3)c2)cc1F [TCMDC-135124]	-11.57
CC(=NN=C(N)N)c1ccc2ccc3ccccc3c2c1 [TCMDC-137667]	76.83
COc1ccc2cc(CNCCCCCCNCc3ccc4cc(OC)ccc4c3)ccc2c1 [TCMDC-137797]	110.4
COc1ccc(C)c(Nc2ccnc(Nc3cccc(-c4nc5ccccc5[nH]4)c3)n2)c1 [TCMDC-138696]	21
O=C(Nc1ccc(OC2CCN(Cc3ccsc3)CC2)c(Cl)c1)c1ccc(F)cc1 [TCMDC-134272]	-4.957

Compound	% Inhibition [%]
c1ccc(-c2ccc3c(Nc4ccc5[nH]ccc5c4)ccnc3c2)nc1 [TCMDC-138200]	22.33
Fc1ccc2nc(-c3cccc(-c4ccc(CN5CCN(c6cnccn6)CC5)cc4)c3)[nH]c2c1 [TCMDC-132679]	21.91
COc1cccc(O)c1CNCC(O)c1cccc(C(F)(F)F)c1 (stereo not shown) [TCMDC-140396]	-36.87
CC(C)OC(=O)c1ccc(NC(=O)N[C@@H](Cc2ccc(O)cc2)C(=O)NC2CC3CCC(C2)N3Cc2ccccc2)cc1 (stereo partly shown) [TCMDC-136164]	71.31
CCCCN(C(=O)c1ccccc1C)c1nnc(-c2ccccc2C)s1 [TCMDC-124385]	52.67
CN(C)CCCOc1ccc(CCNCc2cccc(Oc3ccc(Cl)cc3)c2)cc1 [TCMDC-140092]	79.59
CCCCN(CCCC)CCNC(=O)c1ccc(-c2nc3ccc(Cl)cc3[nH]2)c(OCC)c1 [TCMDC-140909]	-44.96
CC(C)c1ccc(CN2CCC(CNC(=O)c3cc(-c4ccccc4F)cs3)C2)cc1 (stereo not shown) [TCMDC-134436]	107.7
O=C(NCCN1CCOCC1)c1ccc(CNC(=O)c2ccc(O)c(-c3ccc(Cl)c(Cl)c3)c2)cc1 [TCMDC-140852]	5.208
N#Cc1ccc(-c2nc(CO)c(C(=O)NCCCCN3CCC(c4ccc5c(c4OCC(N)=O)CCCC5)CC3)s2)cc1 [TCMDC-138872]	-1.012
CCCCCCN=C(N)c1ccc(OCCCCCOc2ccc(C(N)=NCCCCCC)cc2)cc1 [TCMDC-137619]	113.3
CC[C@H]1CN2CC[C@H]1C[C@H]2[C@H](O)c1ccnc2ccc(C#N)cc12 [TCMDC-138234]	18.99
Cc1cc(N[C@@H](CC(C)C)C(=O)NCCOc2ccccc2)nc(NCCOc2ccccc2)n1 [TCMDC-134761]	40.02
CCNc1cc(C(=O)N[C@@H](Cc2ccccc2)[C@H](O)CNC23CCC(CC2)CC3)cc(N2CCCCS2(=O)=O)c1 [TCMDC-135390]	43.97
O=C(c1cc(C(=O)NCc2ccc(Cl)cc2)c(=O)n(Cc2ccc(Cl)cc2)c1)c1cc(Cl)ccc1O [TCMDC-124339]	-61.86
CCOC(=O)CNC(=O)c1cc(=O)c2ccccc2o1 [TCMDC-131778]	11.83
CCNC(=O)N1CCc2ccc(Oc3nc(NCc4ccccc4OC)ncc3C)cc2CC1 [TCMDC-133414]	17.56
CC/N=C(/NCCCCCCN/C(=N/CC)NCc1ccccc1)NCc1ccccc1 [TCMDC-137726]	-33.37
CC1CN(C(=O)c2sc3ccccc3c2Cl)CC(C)O1 (stereo not drawn) [TCMDC-125225]	2.721
CCCNc1ccc(-c2cc(C(N)=O)c3[nH]cc(C4CCN(S(=O)(=O)CC)CC4)c3c2)cn1 [TCMDC-136721]	8.74
CCCCCC(NCCCC)c1ccc(OCCOc2ccc(C(CCCCC)NCCCC)cc2)cc1 (stereo not shown) [TCMDC-137613]	107.4
Nc1ccc(-c2csc(Nc3ccncc3)n2)cc1 [TCMDC-138715]	-22.32

Compound	% Inhibition [%]
N#Cc1ccc2[nH]cc(CN3CCC4(CC3)CN(CCNCc3ccccc3)C(=O)O4)c2c1 [TCMDC-136732]	-34.87
CCCNCc1ccc(-c2ccc(CN(CCOC)C(=O)c3ccco3)cc2)nc1 [TCMDC-141535]	89.84
COc1ccc(Br)cc1/C=C/C(=O)Nc1ccc(C2CCCN(C)C2)cc1 (stereo not drawn) [TCMDC-133712]	9.818
O=C(C=Cc1ccc(Cl)c(Cl)c1)NCCCCCN1CCCC(CCCNC(=O)c2cccs2)C1 (stereo not shown) [TCMDC-139576]	12.1
O=C(Nc1cccc(N2CCC(NCc3cccnc3)CC2)c1)c1cccc(C(F)(F)F)c1 [TCMDC-124649]	-0.3933
c1ccc(-c2nc3ccccc3[nH]2)c(Nc2ccnc3cc(-c4nccs4)ccc23)c1 [TCMDC-138346]	44.29
O=c1cc(NCCC(CNCc2ccc(Br)o2)NCc2cc(Br)cc(Br)c2)[nH]c2ccccc12 (stereo not shown) [TCMDC-140348]	17.71
COc1ccc(-c2ccc(CNCc3ccc(F)cc3)cc2)cc1S(=O)(=O)NCCN1CCCC1 [TCMDC-132282]	111.7
CC(C)(C)c1cc(C(=O)N2CCC(c3ccccn3)CC2)n(Cc2ccccc2)n1 [TCMDC-133770]	-53.32
CNC(=O)c1c(NC(=O)c2cccs2)sc2c1CCCC2 [TCMDC-125739]	-2.665
COc1cccc(-c2cnc(N)c(-c3nc4cc(Cl)c(F)cc4[nH]3)c2)c1 [TCMDC-138792]	26.62
Cc1cccc2nc(-c3cccc(-c4ccc(C(=O)N5CCCCC5C(C)O)cc4)c3)[nH]c12 (stereo not shown) [TCMDC-132336]	92.31
CC(C)Cc1cn(-c2nc(-c3nc4ccccc4[nH]3)cs2)c2ccncc12 [TCMDC-132419]	3.094
CN(c1ccc(NC(=O)CCOc2ccccc2)cc1)C1CCN(Cc2cccc(O)c2)CC1 [TCMDC-134988]	49.59
COC(=O)c1ccc(NC(=O)Nc2ccc(Cn3ncc(N4CCCNCC4)c(Cl)c3=O)cc2)cc1 [TCMDC-133315]	-30.5
CC(C)(C)c1ccc(S(=O)(=O)Nc2ccccc2N2CCOCC2)cc1 [TCMDC-124560]	22.48
O=S(=O)(NCCN1CCCC1)c1ccc(-c2ccc(CNCc3ccsc3)cc2)cc1 [TCMDC-132281]	102.2
Cc1cccc(-c2nn(-c3ccccc3)cc2C(=O)Nc2nnc(C)o2)c1 [TCMDC-125039]	-1.826
COc1cccc(CN2CCCN(Cc3cccc(NC(=O)c4ccc(-c5ccccc5)cc4)c3)CC2)c1 [TCMDC-141847]	-61.09
Cc1nc2nc(N)nc(N)c2c(C)c1Cc1ccc(N)cc1 [TCMDC-137633]	-5.029
